Molecules are shown by their SMILES. Counter-ions that a name gives are not always drawn. ± gives the standard deviation of the averaged measurements.

The test deals with Toxoplasma gondii RH (in HFF). Kind of test: parasite growth relative to the screen mean (all compounds = 100%); higher = less inhibition of parasite growth. The following applies: 5 µM; 72 h; oxygen 21 %. Put shortly: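 Confluent human foreskin fibroblasts in 96-well plates received library compounds by pin transfer at 5 µM final, taken from 10 mM DMSO stocks. Within 2 h the cells were infected with RH β-Gal–GFP Toxoplasma at MOI 1:5 and cultured 72 h at 21% O2. A CPRG β-Gal assay read against in-plate standard curves gave parasite number, and growth is stated relative to the screen mean, where all compounds = 100%, averaged across two screens.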

For the molecule `Cn1cnc2c(NCc3ccccc3)nc(NCCO)nc21` [Olomoucine], the parasite growth is 127 ± 7.9%.
Molecule `CC(C)C[C@H](NC(=O)[C@@H](O)[C@H](N)Cc1ccccc1)C(=O)O` [Bestatin] returned a parasite growth of 136 ± 6.9%.
The molecule `Nc1nc2ccc(Cl)cc2c2nc(-c3ccco3)nn12` displayed a parasite growth of 131 ± 14%.
`CC(=N)NCCCC[C@H](N)C(=O)O` [L-NIL hydrochloride] had a parasite growth of 130 ± 15%.
To `O=C(Nc1cccc2cccnc12)c1ccc(N2C(=O)[C@@H]3[C@H](C2=O)[C@@H]2C=C[C@H]3C2)cc1` [endo-IWR 1] belongs 113 ± 21%; to `CC(C)[N+]1(C)[C@@H]2CC[C@H]1C[C@@H](OC(=O)C(CO)c1ccccc1)C2` (some centres undefined) [Ipratropium bromide], 76.1 ± 21%.
For the molecule `CN(Cc1ccccc1)C(=O)[C@H](Cc1ccc2ccccc2c1)NC(=O)[C@@H]1C[C@@H](O)CN1C(=O)c1cn(C)c2ccccc12`, the parasite growth worked out at 138 ± 4.8%.
The molecule `CCCCCCCCCCC[C@@H](C[C@@H]1OC(=O)[C@H]1CCCCCC)OC(=O)[C@H](CC(C)C)NC=O` [Orlistat] yielded a parasite growth of under 0%.
In turn, `COc1ccc2[nH]c(C(=O)c3ccccc3)cc2c1` yielded a parasite growth of 38.5 ± 2.6%.
As for `CCN1CCC[C@H]1CNC(=O)c1c(OC)ccc(Br)c1OC` [Remoxipride hydrochloride], the figure is 113 ± 3.8%; as for `Nc1ncnc2nc(-c3ccc(N4CCOCC4)nc3)cc(-c3cccc(Br)c3)c12` [ABT 702 dihydrochloride], 100 ± 9.5%; as for `O=C1CC2(CCCC2)CC(=O)N1CCNCC1COc2ccccc2O1` (centres undefined), 152 ± 13%.
Turning to `O=C1NN(C(=O)Nc2ccc(Br)cc2)[C@@H](c2ccccc2)[C@@H]1c1ccccc1`, the parasite growth came to 124.5 ± 1.1%.
To `COc1ccc(-c2nc(-c3ccc(-c4cccc(Cl)c4)o3)[nH]c2-c2ccc(OC)cc2)cc1` [Neurodazine] belongs 120 ± 28%.
